Data taken from article PMC7862700, “An all-to-all approach to the identification of sequence-specific readers for epigenetic DNA modifications on cytosine”.

Key:
Experiment in all cases: DAPPL (digital affinity profiling via proximity ligation, sequencing); 10 mM Tris-HCl pH 7.5, 50 mM NaCl, 1 mM DTT, 4% glycerol, room temperature, 30 min; GST-TFs on glutathione beads, 16-mer random dsDNA library, 0.1% formaldehyde crosslink after washing; high values mean tight binding
Details in all cases: protein: recombinant; tags: N-terminal GST; dsDNA, one strand shown
FLI1 = target: T1, FLI1 (Homo sapiens, UniProt Q01543 1-452)
T1 sequence: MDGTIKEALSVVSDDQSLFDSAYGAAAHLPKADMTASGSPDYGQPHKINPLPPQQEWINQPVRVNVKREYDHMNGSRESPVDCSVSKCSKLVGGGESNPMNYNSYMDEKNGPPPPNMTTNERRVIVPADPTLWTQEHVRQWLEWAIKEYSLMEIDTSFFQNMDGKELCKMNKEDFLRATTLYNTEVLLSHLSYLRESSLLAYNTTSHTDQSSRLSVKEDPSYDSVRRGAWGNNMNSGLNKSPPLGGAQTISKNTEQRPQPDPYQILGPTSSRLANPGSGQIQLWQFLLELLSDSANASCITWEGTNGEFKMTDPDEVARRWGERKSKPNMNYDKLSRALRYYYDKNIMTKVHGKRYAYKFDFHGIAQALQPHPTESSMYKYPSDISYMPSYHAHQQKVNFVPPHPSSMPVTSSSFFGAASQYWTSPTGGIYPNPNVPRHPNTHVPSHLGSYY
How it was run: (§1)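 The binding signal reported is, for every hexamer, its read frequency for a factor over its read frequency for the tag-only sample. Reads came from pools of yeast-expressed, GST-fused human transcription factors on glutathione beads, barcoded with DNA and mixed with that sample, which were incubated with 200 nmole of a random double-stranded 16-mer DNA library in Tris/NaCl/DTT/glycerol buffer at room temperature for 30 min. After washing, the pools were crosslinked with 0.1% formaldehyde, proximity-ligated with BsaI/T4 ligase for 1 h at 37 °C, PCR-amplified and sequenced on an Illumina NextSeq500.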

ELK1 = target: T2, ELK1 (Homo sapiens, UniProt P19419 1-428)
T2 sequence: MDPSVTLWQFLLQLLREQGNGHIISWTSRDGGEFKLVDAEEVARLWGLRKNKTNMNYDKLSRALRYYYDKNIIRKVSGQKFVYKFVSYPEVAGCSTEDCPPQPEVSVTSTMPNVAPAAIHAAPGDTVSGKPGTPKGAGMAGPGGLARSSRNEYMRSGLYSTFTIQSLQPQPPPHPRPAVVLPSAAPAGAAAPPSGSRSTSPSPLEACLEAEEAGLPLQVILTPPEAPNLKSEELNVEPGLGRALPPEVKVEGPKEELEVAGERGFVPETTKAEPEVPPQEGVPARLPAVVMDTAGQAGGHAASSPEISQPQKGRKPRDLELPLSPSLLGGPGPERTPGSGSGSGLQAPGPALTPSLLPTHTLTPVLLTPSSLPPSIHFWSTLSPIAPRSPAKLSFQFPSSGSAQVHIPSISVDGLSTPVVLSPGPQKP
How it was run: as §1

GABPA = target: T3, GABPA (Homo sapiens, UniProt Q06546 1-454)
T3 sequence: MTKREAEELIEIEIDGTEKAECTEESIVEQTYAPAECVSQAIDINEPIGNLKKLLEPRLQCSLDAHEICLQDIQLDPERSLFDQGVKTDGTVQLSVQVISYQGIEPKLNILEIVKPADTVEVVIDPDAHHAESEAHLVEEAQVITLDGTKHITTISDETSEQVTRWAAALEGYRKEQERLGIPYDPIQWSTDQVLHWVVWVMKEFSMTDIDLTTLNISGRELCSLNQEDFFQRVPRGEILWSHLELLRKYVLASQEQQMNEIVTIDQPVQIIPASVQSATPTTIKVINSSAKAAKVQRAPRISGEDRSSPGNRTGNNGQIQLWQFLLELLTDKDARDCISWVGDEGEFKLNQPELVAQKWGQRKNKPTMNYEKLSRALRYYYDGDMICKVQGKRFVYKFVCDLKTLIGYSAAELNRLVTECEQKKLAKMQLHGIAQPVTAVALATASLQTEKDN
How it was run: as §1

ERG = target: T4, ERG (Homo sapiens, UniProt P11308 1-479)
T4 sequence: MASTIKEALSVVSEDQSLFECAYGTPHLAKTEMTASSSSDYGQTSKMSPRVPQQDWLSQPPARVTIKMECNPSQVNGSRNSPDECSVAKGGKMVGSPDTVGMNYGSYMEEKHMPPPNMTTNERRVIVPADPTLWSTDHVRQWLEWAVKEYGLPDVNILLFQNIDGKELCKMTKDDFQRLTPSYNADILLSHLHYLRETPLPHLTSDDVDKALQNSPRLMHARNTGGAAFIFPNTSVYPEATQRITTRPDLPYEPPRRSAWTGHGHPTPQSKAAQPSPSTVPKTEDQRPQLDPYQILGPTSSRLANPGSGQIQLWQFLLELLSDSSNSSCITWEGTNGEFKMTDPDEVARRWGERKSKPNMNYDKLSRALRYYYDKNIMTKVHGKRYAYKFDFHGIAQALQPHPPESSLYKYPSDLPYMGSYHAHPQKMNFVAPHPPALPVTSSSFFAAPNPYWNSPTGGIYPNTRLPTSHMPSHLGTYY
How it was run: as §1

ELF1 = ELF1 (Homo sapiens, UniProt P32519 1-619)
Chain of ELF1 (P32519 whole entry): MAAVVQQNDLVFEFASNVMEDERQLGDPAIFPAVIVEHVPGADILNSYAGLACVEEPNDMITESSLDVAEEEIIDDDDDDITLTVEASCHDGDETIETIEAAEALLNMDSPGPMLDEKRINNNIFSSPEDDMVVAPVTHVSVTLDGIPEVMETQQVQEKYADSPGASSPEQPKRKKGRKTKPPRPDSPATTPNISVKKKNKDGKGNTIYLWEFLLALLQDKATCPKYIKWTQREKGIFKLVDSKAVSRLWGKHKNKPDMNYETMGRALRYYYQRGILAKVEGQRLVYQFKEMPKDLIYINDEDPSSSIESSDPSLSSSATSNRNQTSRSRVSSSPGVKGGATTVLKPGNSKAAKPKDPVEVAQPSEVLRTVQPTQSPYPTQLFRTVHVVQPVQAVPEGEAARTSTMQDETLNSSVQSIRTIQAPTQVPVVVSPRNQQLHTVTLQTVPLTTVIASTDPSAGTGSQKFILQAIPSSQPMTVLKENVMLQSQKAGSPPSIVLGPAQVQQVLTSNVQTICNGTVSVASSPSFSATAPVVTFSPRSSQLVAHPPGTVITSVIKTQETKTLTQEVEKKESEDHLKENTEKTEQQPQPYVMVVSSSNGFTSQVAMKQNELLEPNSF
How it was run: as §1

EHF = target: T5, EHF (Homo sapiens, UniProt Q9NZC4 1-300)
T5 sequence: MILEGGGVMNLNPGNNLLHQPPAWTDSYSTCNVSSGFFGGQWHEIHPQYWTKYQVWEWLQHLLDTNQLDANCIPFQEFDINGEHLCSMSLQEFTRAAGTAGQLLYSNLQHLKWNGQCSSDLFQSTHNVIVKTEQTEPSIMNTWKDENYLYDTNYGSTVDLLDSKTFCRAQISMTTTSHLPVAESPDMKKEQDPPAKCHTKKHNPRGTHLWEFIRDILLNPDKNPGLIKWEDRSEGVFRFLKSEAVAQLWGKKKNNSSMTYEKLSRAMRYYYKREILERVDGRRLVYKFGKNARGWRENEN
How it was run: as §1

SPI1 = SPI1 (Homo sapiens, UniProt P17947 1-270)
How it was run: as §1

SPIB = SPIB (Homo sapiens, UniProt Q01892 1-262)
Chain of SPIB (Q01892 whole entry): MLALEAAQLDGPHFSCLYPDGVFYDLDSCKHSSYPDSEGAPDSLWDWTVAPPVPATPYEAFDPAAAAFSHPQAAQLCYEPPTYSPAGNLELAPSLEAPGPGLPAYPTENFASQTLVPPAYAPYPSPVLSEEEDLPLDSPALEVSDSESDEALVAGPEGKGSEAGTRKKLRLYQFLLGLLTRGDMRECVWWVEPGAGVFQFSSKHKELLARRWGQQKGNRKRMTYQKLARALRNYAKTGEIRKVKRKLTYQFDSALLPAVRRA
How it was run: as §1

ELK3 = target: T6, ELK3 (Homo sapiens, UniProt P41970 1-407)
T6 sequence: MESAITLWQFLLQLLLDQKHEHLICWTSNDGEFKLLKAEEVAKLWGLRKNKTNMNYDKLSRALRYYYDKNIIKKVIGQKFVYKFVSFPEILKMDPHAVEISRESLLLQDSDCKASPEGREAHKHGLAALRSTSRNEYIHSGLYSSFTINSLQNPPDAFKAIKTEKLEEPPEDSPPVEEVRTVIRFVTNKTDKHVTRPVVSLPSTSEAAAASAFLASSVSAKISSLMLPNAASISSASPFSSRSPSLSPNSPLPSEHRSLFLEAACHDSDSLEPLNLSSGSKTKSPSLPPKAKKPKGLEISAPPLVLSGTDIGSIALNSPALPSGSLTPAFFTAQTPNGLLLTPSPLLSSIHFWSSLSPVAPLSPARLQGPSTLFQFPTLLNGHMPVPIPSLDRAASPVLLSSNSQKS
How it was run: as §1

Sequence	binding signal (FLI1)	binding signal (ELK1)	binding signal (GABPA)	binding signal (ERG)	binding signal (ELF1)	binding signal (EHF)	binding signal (SPI1)	binding signal (SPIB)	binding signal (ELK3)
TACCAA	1.14 fold enrichment (6-mer frequency, TF over GST control)	1.17 fold enrichment (6-mer frequency, TF over GST control)	1.11 fold enrichment (6-mer frequency, TF over GST control)	1.18 fold enrichment (6-mer frequency, TF over GST control)	1.21 fold enrichment (6-mer frequency, TF over GST control)	1.13 fold enrichment (6-mer frequency, TF over GST control)	1.16 fold enrichment (6-mer frequency, TF over GST control)	1.13 fold enrichment (6-mer frequency, TF over GST control)	1.05 fold enrichment (6-mer frequency, TF over GST control)
CCGAAC	1.26 fold enrichment (6-mer frequency, TF over GST control)	1.21 fold enrichment (6-mer frequency, TF over GST control)	1.29 fold enrichment (6-mer frequency, TF over GST control)	1.21 fold enrichment (6-mer frequency, TF over GST control)	1.26 fold enrichment (6-mer frequency, TF over GST control)	1.32 fold enrichment (6-mer frequency, TF over GST control)	1.25 fold enrichment (6-mer frequency, TF over GST control)	1.2 fold enrichment (6-mer frequency, TF over GST control)	1.33 fold enrichment (6-mer frequency, TF over GST control)
TAAACT	1.13 fold enrichment (6-mer frequency, TF over GST control)	1.24 fold enrichment (6-mer frequency, TF over GST control)	1.19 fold enrichment (6-mer frequency, TF over GST control)	1.14 fold enrichment (6-mer frequency, TF over GST control)	1.13 fold enrichment (6-mer frequency, TF over GST control)	1.15 fold enrichment (6-mer frequency, TF over GST control)	1.15 fold enrichment (6-mer frequency, TF over GST control)	1.23 fold enrichment (6-mer frequency, TF over GST control)	1.27 fold enrichment (6-mer frequency, TF over GST control)
TTCTCC	1.42 fold enrichment (6-mer frequency, TF over GST control)	1.45 fold enrichment (6-mer frequency, TF over GST control)	1.6 fold enrichment (6-mer frequency, TF over GST control)	1.43 fold enrichment (6-mer frequency, TF over GST control)	1.56 fold enrichment (6-mer frequency, TF over GST control)	1.62 fold enrichment (6-mer frequency, TF over GST control)	1.63 fold enrichment (6-mer frequency, TF over GST control)	1.61 fold enrichment (6-mer frequency, TF over GST control)	1.6 fold enrichment (6-mer frequency, TF over GST control)
TCAAAA	1.12 fold enrichment (6-mer frequency, TF over GST control)	1.12 fold enrichment (6-mer frequency, TF over GST control)	1.23 fold enrichment (6-mer frequency, TF over GST control)	1.14 fold enrichment (6-mer frequency, TF over GST control)	1.19 fold enrichment (6-mer frequency, TF over GST control)	1.1 fold enrichment (6-mer frequency, TF over GST control)	1.3 fold enrichment (6-mer frequency, TF over GST control)	1.15 fold enrichment (6-mer frequency, TF over GST control)	1.17 fold enrichment (6-mer frequency, TF over GST control)
TTGTAT	1.52 fold enrichment (6-mer frequency, TF over GST control)	1.33 fold enrichment (6-mer frequency, TF over GST control)	1.29 fold enrichment (6-mer frequency, TF over GST control)	1.31 fold enrichment (6-mer frequency, TF over GST control)	1.32 fold enrichment (6-mer frequency, TF over GST control)	1.37 fold enrichment (6-mer frequency, TF over GST control)	1.11 fold enrichment (6-mer frequency, TF over GST control)	1.38 fold enrichment (6-mer frequency, TF over GST control)	1.4 fold enrichment (6-mer frequency, TF over GST control)
AACTAG	1.06 fold enrichment (6-mer frequency, TF over GST control)	1.15 fold enrichment (6-mer frequency, TF over GST control)	1.22 fold enrichment (6-mer frequency, TF over GST control)	1.21 fold enrichment (6-mer frequency, TF over GST control)	1.16 fold enrichment (6-mer frequency, TF over GST control)	1.12 fold enrichment (6-mer frequency, TF over GST control)	1.11 fold enrichment (6-mer frequency, TF over GST control)	1.07 fold enrichment (6-mer frequency, TF over GST control)	1.11 fold enrichment (6-mer frequency, TF over GST control)
ATTTTG	1.19 fold enrichment (6-mer frequency, TF over GST control)	1.25 fold enrichment (6-mer frequency, TF over GST control)	1.33 fold enrichment (6-mer frequency, TF over GST control)	1.2 fold enrichment (6-mer frequency, TF over GST control)	1.28 fold enrichment (6-mer frequency, TF over GST control)	1.3 fold enrichment (6-mer frequency, TF over GST control)	1.31 fold enrichment (6-mer frequency, TF over GST control)	1.28 fold enrichment (6-mer frequency, TF over GST control)	1.14 fold enrichment (6-mer frequency, TF over GST control)
